Results from ChEMBL document CHEMBL4513216, “Probing the Open Global Health Chemical Diversity Library for Multistage-Active Starting Points for Next-Generation Antimalarials” (ACS Infect Dis, 2020).
Hit rate of the full screen: of about 68,000 compounds, about 2,700 (4%) showed an effect of 50% or more. The list comes from a sample in which strong results are over-represented; it also holds similar structures and randomly drawn compounds.

System: Plasmodium berghei
Assay: Screen against P. berghei liver stage (PbLuc), transformed with Luciferase, at 2uM
Type: functional, HepG2
Conditions: tested at 2 uM

SMILES	INHIBITION
FC(F)(F)c1ccc(-c2c[nH]c([C@@H]3COCCN3)n2)cc1	64.99%
CCn1cc(NC(=O)Nc2ccc3c(c2)OCCO3)cn1	-27.62%
CC(C)n1cnc(C2CN(C)c3ccc(C(=O)NC4CCCC4)cc32)n1 (stereo not given)	9.36%
O=C1CCCN1Cc1nnc(SCc2ccc3c(c2)CCC3)o1	52.31%
CC1CCc2nc(O)c(C(=O)NCc3ccncc3)cc2C1 (stereo not given)	1.06%
COCCN1C[C@H]2CCN(C(C)=O)CC[C@H]2S1(=O)=O	43.05%
O=C(Nc1cc(F)ccc1OCC1CCCO1)N1CCSCC1 (stereo not given)	9.23%
Clc1ccc(-c2ccc(C3CNCCO3)nc2)cc1 (stereo not given)	39.65%
CC(C)=CCN1CCN(Cc2nccn2C)[C@H]2CS(=O)(=O)C[C@H]21	8.26%
CC1(C)Cc2nc(C(C)(C)C)ncc2C(NC(=O)CN)C1 (stereo not given)	21.28%
CN(CCOc1cccc(Cl)c1)Cc1nnc(C(C)(C)C)o1	-19%
COC(=O)c1cccc2nc([C@H]3CCN(C4CCN(C)CC4)C3)oc12	21.06%
CCOc1ccccc1OC1CCN(C(=O)c2csnn2)CC1	19.71%
C=C(C)CN1CCN(Cc2nccn2C)C(C)C1 (stereo not given)	36.95%
Cc1ccc2c(c1)c(Sc1ccccc1)c(CC(=O)O)n2C	-36.84%
CC(=O)N1CCC(Oc2ccc(Cl)cn2)CC1	64.16%
Cc1ccc(NCc2ncc(C(C)(C)C)o2)c(Cl)c1	-32.82%
Fc1cnc(N2CCC3(CC2)CC(OCc2cccnc2)CO3)nc1 (stereo not given)	11.18%
O=C(Cc1ccc(F)cc1)N1CCn2cc(Cn3cncn3)nc2C1	37.2%
O=C(COc1ccc(Cl)cc1)N1CCOCC1c1ncon1 (stereo not given)	-29.5%
CCn1ccnc1CN1CCCC1c1c(C)nn(C)c1OC (stereo not given)	-69.19%
CC(C)(C)NC[C@@H]1CCC[C@@H]2CN(Cc3csnn3)C[C@@H]21	-21.74%
Cc1nc(N2CCOCC2)nc2c1CCN(C(=O)C1(C#N)CC1)CC2	-24.04%
Cc1ccc(NC2CCN(C(=O)c3sccc3C3CC3)CC2)nn1	3.38%
Cc1cc(C)nc(N2CCC(c3cc(CCO)[nH]n3)C2)n1 (stereo not given)	-92.86%
Cc1ccc2c(c1)C(=O)NCC1(CCN(Cc3ccccc3)CC1)O2	34.9%
Clc1ccc(OCCCN2CCOC(Cn3cncn3)C2)cc1 (stereo not given)	9.17%
CC(C)c1nn(C)c(Cl)c1CNC1CCOc2ccccc21 (stereo not given)	-14.17%

SMILES	INHIBITION
CCOC(=O)Cn1nnnc1-c1ccccc1	23.9%
O=C(c1ccncn1)N1CCC[C@]2(C[C@H](OCC3CC3)CO2)C1	16.78%
O=C(COCc1ccccc1)N1CCCC1c1noc(C2CC2)n1 (stereo not given)	37.68%
Cc1nccc(NCc2cc3n(n2)CCCN(S(C)(=O)=O)C3)n1	8.89%
CCc1ccccc1OC1CN(C(=O)c2ccnc(OC)c2)C1	72.94%
CC(C)c1noc(CS(=O)(=O)CC(=O)NCc2ccccc2)n1	66.33%
O=C(O)CC(CC(=O)N(Cc1ccsc1)C1CC1)c1cccs1 (stereo not given)	1.06%
COCC1(C(=O)N2CCC(c3nccn3CC3CC3)CC2)CCC1	52.57%
Cc1nnc2ccc(OCCNS(C)(=O)=O)nn12	-26.08%
CC(C)c1nc(C2CCCN2Cc2ccccc2C#N)no1 (stereo not given)	-17.71%
CCn1cc(C(=O)NCC(OC)c2cccc(Cl)c2)cn1 (stereo not given)	55.73%
CS(=O)(=O)N1CC[C@]2(O)CCN(c3cc(C#N)ccn3)C[C@@H]2C1	19.44%
CCS(=O)(=O)N1CCc2ccc(NC(=O)Nc3ccc(F)cc3F)cc21	36.98%
CCN(CC)C(=O)[C@@H]1C[C@H](N)CN1c1nnc(-c2ccccc2)s1	-51.55%
NCC1[C@H]2CN(Cc3cccc(Cl)c3)C[C@@H]12 (stereo not given in full)	45.77%
Cn1cc(CN2CCc3nc(-c4ccccn4)nc(O)c3C2)cn1	-21.74%
O=C1CC[C@H]2CN(Cc3ncc[nH]3)CC[C@H]2N1CC1CCNCC1	17.37%
COc1ccnc(N2CCN(C(=O)c3csc(C)n3)CC2)n1	-2.99%
Cc1ccc(C2COCCN2C(=O)c2ccc(C)s2)o1 (stereo not given)	3.63%
CC(C)OCCCN(CC(=O)N1CCNCC1)C(=O)c1ccc(F)cc1	-20.36%
COc1cc(CCC(=O)NC(C)C)ccc1OCC(F)(F)F	-56.02%
Cc1ccc(N2CCO[C@H]3CN(Cc4ccccn4)C[C@H]32)nn1	4.99%
COc1ccc(F)cc1-c1ccccc1CC1(C(=O)O)CCOCC1	53.95%
CS(=O)(=O)NCc1cnc2n1CCN(Cc1cccnc1)CC2	8.36%
Cc1nc(C2CCCN(C(=O)c3cccc4c3OCO4)C2)sc1C (stereo not given)	7.71%
Cc1sc(-c2ccco2)nc1C(=O)N(CC(N)=O)C1CCCC1	61.82%
Cc1ccc(OCCC(=O)N2CCC(c3nncn3C)CC2)c(C)c1	7.74%
